The list shows a part of the results. A number with no mark means an inactive call. Active and inactive are the calls of the source.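 How the source made its calls, unless noted: active means mean activation over triplicate exceeds the hit threshold set in the earlier primary screen (cut at about 20% in these data); inactive means the rest.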
Legend:
[1] = molecular target: Oxytocin receptor (Homo sapiens) (UniProt P30559); assay: oxytocin receptor activation, retest of hits – fluorescence, CHO-OTR cells, triplicate, confirmation (AID 434963;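 active means mean activation above about 20% derived from the earlier single-dose screen, limit read from the data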;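 further: peak over minimum fluorescence ratio per well during a 100 second FLIPR read; 0% = DMSO alone and 100% = oxytocin high control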); settings: Fluo-8 calcium fluorescence, agonist, at 3 µM, hits give high values
[2] = molecular target: Vasopressin V1a receptor (Homo sapiens) (UniProt P37288); assay: activators of vasopressin V1R in CHO cells – cell-based, triplicate, fluorescence, counter-screen for OXTR agonist project (AID 434991); settings: Fluo-8 calcium fluorescence, at 3 µM, hits give high values;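 further: peak over basal fluorescence ratio within a 100 second read; 0% = DMSO alone and 100% = 3 nM vasopressin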
[3] = molecular target: Lytic switch protein BZLF1 (Epstein-Barr virus (strain B95-8)) (UniProt P03206); assay: blockers of Zta-ZRE DNA complex – biochemical, fluorescence polarization, triplicate, confirmation (AID 2361;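 active means mean inhibition across triplicate runs above the hit threshold derived for the original primary screen, cut at about 33% in these data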;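 further: 0% = Zta with DMSO and 100% = wells lacking Zta protein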); settings: Zta-ZRE DNA binding, at 11.1 µM, hits give high values
[4] = test system: Epstein-Barr virus nuclear antigen 1 (EBNA-1), Human herpesvirus 4; assay: blockers of EBV EBNA-1 binding to DNA – biochemical, fluorescence polarization, counter-screen for ZTA inhibitor project (AID 2362; call rule not given here); settings: EBNA-1 DNA binding, at 14.8 µM, hits give high values
[5] = molecular target: Receptor-interacting serine/threonine-protein kinase 2 (Homo sapiens) (UniProt O43353); assay: inhibitors of RIPK2 association with NOD2 – fluorescence, CHO cells, BLA complementation, triplicate, confirmation (AID 624370;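 active means mean inhibition across replicates above a set limit taken from the earlier primary screen, cut at about 21% in these data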;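 further: 0% = DMSO-only wells and the high end = clavulanate BLA-blocked wells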); settings: CCF4 FRET, at 4.98 µM, hits give high values
[6] = BLA reporter readout interference – cell-based, CHO-K1 CMV-bla, CCF4 FRET, fluorescence, artefact control for NOD2-RIPK2 interaction inhibitor project, confirmation (AID 624371;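 active means mean inhibition above the low-control mean inhibition plus three low-control SD, cut at about 11% in these data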;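 further: 0% = DMSO only wells and 100% = clavulanate high control wells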); settings: CCF4 FRET ratio, counterscreen, at 4.98 µM, hits give high values
[7] = molecular target: Photoreceptor-specific nuclear receptor (Homo sapiens) (UniProt Q9Y5X4); assay: corepressor-releasing ligands of human NR2E3 – biochemical, TR-FRET, confirmation (AID 2379; in the data active means activation above about 20%); settings: cell-free NR2E3 corepressor release, 5 h, at 3.98 µM, hits give high values
[8] = molecular target: Peroxisome proliferator-activated receptor gamma (Homo sapiens) + Nuclear receptor corepressor 2 (Homo sapiens) (UniProt P37231+Q9Y618); assay: agonists of PPARg-NCOR2 corepressor interaction, counter-screen for NR2E3 agonist project, biochemical, TR-FRET (AID 504787; in the data active means inhibition above about 20%;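 further: 0% = DMSO vehicle and 100% = wells without protein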); settings: TR-FRET PPARg-NCOR2 coregulator interaction, at 3.98 µM, hits give high values
Sequence of Peroxisome proliferator-activated receptor gamma (Homo sapiens) + Nuclear receptor corepressor 2 (Homo sapiens) (P37231 whole entry, looked up): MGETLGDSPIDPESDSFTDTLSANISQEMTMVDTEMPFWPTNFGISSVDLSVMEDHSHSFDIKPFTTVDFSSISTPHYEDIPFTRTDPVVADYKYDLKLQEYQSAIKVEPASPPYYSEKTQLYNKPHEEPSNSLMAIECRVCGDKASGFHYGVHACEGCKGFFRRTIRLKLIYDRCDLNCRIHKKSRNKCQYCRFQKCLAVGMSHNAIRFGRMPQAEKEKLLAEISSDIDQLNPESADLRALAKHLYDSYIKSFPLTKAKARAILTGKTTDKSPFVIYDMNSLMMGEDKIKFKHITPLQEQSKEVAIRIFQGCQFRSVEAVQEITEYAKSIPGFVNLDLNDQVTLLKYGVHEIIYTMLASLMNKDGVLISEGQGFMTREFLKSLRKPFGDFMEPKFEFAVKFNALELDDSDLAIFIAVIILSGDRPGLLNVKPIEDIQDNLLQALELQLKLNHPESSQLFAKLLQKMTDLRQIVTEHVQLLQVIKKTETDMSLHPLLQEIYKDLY
Sequence of Peroxisome proliferator-activated receptor gamma (Homo sapiens) + Nuclear receptor corepressor 2 (Homo sapiens) (Q9Y618 whole entry, looked up): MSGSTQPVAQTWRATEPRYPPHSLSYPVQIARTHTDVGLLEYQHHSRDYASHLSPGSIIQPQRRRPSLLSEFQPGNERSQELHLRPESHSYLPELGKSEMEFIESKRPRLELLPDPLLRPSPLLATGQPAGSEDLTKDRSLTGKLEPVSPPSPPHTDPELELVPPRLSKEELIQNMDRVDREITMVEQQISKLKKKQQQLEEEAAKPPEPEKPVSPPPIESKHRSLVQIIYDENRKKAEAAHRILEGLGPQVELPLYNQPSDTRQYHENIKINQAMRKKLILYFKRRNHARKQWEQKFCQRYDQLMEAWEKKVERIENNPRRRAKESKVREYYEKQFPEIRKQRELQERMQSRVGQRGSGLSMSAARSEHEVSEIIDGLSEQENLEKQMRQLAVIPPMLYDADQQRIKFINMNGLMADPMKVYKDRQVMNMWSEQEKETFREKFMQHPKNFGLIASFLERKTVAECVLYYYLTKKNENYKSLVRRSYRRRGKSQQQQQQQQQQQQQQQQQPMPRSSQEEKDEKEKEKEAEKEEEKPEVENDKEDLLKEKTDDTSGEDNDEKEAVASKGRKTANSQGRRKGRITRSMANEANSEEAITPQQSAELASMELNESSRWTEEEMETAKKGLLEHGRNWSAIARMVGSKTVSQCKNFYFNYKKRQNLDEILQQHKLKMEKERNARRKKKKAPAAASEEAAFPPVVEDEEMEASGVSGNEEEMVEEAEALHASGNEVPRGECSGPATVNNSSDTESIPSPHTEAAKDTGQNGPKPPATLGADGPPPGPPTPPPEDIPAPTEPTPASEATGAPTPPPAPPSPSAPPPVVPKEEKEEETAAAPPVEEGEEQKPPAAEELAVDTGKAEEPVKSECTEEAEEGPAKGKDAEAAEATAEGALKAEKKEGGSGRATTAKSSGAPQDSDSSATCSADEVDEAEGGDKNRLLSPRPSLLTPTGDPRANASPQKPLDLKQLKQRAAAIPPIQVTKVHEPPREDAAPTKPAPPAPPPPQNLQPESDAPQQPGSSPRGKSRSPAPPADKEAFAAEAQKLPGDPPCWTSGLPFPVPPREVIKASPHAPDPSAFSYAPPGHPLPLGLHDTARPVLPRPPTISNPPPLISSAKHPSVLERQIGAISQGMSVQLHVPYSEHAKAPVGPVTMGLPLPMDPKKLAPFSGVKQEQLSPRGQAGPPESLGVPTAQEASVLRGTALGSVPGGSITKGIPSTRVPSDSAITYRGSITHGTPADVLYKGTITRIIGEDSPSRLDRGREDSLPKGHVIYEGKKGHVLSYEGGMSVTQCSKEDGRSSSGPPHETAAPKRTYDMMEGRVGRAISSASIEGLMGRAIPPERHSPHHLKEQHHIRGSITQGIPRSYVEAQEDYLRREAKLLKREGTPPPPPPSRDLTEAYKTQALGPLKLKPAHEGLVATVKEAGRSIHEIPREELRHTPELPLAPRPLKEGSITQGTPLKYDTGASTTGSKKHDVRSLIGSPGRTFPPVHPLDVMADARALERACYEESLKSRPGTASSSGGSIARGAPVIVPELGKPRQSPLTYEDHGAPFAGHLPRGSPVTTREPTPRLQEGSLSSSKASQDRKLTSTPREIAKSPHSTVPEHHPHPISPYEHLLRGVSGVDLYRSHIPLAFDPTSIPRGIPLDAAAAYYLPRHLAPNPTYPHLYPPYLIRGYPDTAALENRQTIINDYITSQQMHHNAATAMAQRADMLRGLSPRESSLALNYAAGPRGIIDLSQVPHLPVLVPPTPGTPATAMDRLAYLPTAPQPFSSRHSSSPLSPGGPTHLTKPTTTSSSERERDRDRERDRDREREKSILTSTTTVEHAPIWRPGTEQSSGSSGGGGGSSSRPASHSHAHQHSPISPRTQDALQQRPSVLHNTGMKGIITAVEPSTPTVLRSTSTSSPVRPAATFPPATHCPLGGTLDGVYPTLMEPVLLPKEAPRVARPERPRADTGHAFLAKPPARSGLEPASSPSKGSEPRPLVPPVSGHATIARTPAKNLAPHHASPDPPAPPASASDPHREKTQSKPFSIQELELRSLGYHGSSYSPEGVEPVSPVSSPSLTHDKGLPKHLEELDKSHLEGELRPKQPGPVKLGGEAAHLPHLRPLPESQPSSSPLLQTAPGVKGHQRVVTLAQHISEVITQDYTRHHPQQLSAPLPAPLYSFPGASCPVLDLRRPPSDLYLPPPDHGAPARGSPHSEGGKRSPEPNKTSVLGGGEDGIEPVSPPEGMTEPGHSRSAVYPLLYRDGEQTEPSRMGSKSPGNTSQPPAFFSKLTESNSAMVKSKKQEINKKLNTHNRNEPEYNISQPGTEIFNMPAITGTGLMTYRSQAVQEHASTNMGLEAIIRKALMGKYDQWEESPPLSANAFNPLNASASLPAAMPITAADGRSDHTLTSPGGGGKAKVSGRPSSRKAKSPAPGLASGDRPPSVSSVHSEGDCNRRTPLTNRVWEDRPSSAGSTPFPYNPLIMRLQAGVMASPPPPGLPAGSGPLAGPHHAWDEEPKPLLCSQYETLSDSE

Sequence of Photoreceptor-specific nuclear receptor (Homo sapiens) (Q9Y5X4 whole entry, looked up): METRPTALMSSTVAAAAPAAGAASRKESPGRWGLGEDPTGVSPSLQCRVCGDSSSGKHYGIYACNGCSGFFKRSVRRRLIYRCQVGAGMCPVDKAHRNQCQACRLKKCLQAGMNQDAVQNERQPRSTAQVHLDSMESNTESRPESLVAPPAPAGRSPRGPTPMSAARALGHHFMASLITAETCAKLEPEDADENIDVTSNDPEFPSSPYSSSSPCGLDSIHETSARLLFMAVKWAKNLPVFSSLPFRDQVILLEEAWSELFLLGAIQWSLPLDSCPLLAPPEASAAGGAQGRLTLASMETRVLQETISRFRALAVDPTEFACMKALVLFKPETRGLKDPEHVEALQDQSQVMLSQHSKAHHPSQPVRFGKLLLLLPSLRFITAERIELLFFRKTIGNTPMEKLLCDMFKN
Sequence of Lytic switch protein BZLF1 (Epstein-Barr virus (strain B95-8)) (P03206 whole entry, looked up): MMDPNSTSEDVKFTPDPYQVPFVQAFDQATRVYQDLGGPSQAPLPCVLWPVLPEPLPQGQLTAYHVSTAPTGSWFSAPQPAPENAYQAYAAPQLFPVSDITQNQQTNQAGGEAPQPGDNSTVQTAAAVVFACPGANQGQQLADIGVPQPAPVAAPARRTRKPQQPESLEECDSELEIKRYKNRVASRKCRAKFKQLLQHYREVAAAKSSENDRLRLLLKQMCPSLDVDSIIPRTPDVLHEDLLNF
Sequence of Oxytocin receptor (Homo sapiens) (P30559 whole entry, looked up): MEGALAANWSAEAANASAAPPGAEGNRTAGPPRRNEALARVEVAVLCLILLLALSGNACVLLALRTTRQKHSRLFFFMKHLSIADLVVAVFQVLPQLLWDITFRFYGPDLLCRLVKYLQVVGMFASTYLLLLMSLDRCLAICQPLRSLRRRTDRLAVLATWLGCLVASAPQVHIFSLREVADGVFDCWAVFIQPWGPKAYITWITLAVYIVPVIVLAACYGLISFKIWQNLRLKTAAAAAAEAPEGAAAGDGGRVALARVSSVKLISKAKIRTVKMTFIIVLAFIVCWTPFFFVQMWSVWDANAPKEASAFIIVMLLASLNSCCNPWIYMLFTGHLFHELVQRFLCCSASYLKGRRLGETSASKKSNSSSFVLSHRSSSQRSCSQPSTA
Sequence of Vasopressin V1a receptor (Homo sapiens) (P37288 whole entry, looked up): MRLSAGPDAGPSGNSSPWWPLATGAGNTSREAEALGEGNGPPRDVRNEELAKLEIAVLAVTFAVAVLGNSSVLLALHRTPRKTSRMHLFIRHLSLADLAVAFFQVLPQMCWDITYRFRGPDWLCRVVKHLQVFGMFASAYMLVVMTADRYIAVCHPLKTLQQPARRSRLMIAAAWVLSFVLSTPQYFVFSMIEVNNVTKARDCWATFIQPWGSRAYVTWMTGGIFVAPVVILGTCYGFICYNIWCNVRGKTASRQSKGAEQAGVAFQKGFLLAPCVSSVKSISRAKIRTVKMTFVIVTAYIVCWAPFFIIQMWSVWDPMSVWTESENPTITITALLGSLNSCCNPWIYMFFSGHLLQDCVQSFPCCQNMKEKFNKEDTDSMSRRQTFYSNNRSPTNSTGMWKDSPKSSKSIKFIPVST
Sequence of Receptor-interacting serine/threonine-protein kinase 2 (Homo sapiens) (O43353 whole entry, looked up): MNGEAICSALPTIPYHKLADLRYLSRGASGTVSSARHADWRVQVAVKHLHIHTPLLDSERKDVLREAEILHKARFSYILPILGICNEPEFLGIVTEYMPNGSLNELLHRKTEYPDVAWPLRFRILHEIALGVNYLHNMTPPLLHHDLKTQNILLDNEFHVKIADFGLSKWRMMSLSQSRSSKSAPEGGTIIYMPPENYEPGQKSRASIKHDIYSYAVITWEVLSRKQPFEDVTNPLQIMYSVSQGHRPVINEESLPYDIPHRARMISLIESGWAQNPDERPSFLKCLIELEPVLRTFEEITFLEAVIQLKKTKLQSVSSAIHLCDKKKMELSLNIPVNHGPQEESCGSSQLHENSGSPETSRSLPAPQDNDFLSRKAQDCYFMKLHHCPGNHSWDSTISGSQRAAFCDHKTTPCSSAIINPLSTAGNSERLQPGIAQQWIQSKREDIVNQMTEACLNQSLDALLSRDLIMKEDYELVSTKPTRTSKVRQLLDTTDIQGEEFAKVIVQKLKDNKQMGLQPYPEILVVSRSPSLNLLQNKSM

O=C(c1ccco1)N1CCN(C(=O)C2CC(c3ccc(F)cc3)=NO2)CC1 (centres undefined)
activation [1]: -0.63%
activation [2]: 0.05%

CN(C)CCCN(C(=O)c1ccc(S(=O)(=O)N2CCCCCC2)cc1)c1nc2ccc(Br)cc2s1
activation [1]: 6.69%
activation [2]: 11.3%

C#CCOCCOCCOCCNc1nc(N2CCN(C(=O)CCCCCCCCCCNC(=O)[C@H]([C@@H](C)CC)n3cc(CCCCN=C(N)N)nn3)CC2)nc(N2CCN(C(=O)CCCCCCCCCCNC(=O)[C@H](CO)n3cc(CCCSC)nn3)CC2)n1
inhibition [3]: 57.5% (active)
inhibition [4]: 1.4%

NC(=O)C1=C[C@H](c2csc3ccccc23)C[C@H](OCc2ccc(CO)cc2)O1
activation [1]: 17.8%
activation [2]: 10.2%

CCC(=O)Nc1ccc(Nc2nc(Cl)nc(Nc3ccc(NC(=O)CC)cc3)n2)cc1
inhibition [3]: -2.63%
inhibition [4]: 5.66%

CN1CCN(CCCNC(=O)c2ccc(/C=C3\Oc4ccccc4N(Cc4ccc(Cl)cc4)C3=O)cc2)CC1
inhibition [3]: 51.8% (active)
inhibition [4]: -1.35%
inhibition [5]: 29% (active)
inhibition [6]: 12% (active)

COc1cc2[nH]c(=S)n(Cc3ccc(C)o3)c(=O)c2cc1OC
activation (reported as inhibition) [7]: -5.72%
inhibition [8]: -2.05%

COc1ccc(Cl)cc1NC(=O)NCC1CCN(Cc2ccccc2F)CC1
activation [1]: 7.35%
activation [2]: 6.95%

CC1(C)Cc2ccccc2-c2[nH]c(=S)[nH]c(=O)c21
activation (reported as inhibition) [7]: 28.7% (active)
inhibition [8]: 25.9% (active)

N#Cc1ccccc1Sc1ccccc1C(=O)OCC(=O)NC1CCCCC1
activation (reported as inhibition) [7]: 10.1%
inhibition [8]: 21.8% (active)

COc1cccc(-n2c(=S)[nH]c3c(oc4ccccc43)c2=O)c1
activation (reported as inhibition) [7]: 14.3%
inhibition [8]: 8.55%

From PubChem BioAssay
